Measured values published in PubChem BioAssay (NCI).
About 79,000 compounds went through this panel and 15% of them were active in at least one assay; those are over-represented in the sample as a whole. Activity calls are given as the source filed them. Cut-off read from the data, not from the text of the source: active = growth inhibition above about 70%; inactive = the rest.

Legend:
[1] = NCI Yeast Anticancer Drug Screen. Data for the mec2-1 strain (AID 157); details: S. cerevisiae mec2-1 strain, stronger effect = higher value
In short: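 Strain: mec2-1 (DNA repair/cell cycle alteration). Compound exposure, then growth measured; inhibition expressed relative to vehicle.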

[2] = NCI Yeast Anticancer Drug Screen. Data for the rad14 strain (AID 159);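 note: 0% = growth of vehicle-treated control cultures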; details: S. cerevisiae rad14 strain growth inhibition, stronger effect = higher value
In short: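 Yeast cells carrying a defined DNA-repair defect were exposed to compounds, and growth inhibition was calculated relative to vehicle-treated control cultures.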

[3] = NCI Yeast Anticancer Drug Screen. Data for the sgs1 mgt1 strain (AID 161);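 note: 0% = growth of cultures given vehicle only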; details: S. cerevisiae sgs1 mgt1 strain, stronger effect = higher value
In short: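 Test agents were incubated with a DNA-repair-mutant yeast strain. Growth was then read and compared against vehicle-treated controls.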

[4] = NCI Yeast Anticancer Drug Screen. Data for the CLN2oe strain (AID 163);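 note: 0% = growth of vehicle-only control cultures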; details: S. cerevisiae CLN2oe strain, stronger effect = higher value
In short: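 Growth of a genetically modified yeast strain is measured after compound exposure and compared with cultures given vehicle alone.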

[5] = NCI Yeast Anticancer Drug Screen. Data for the cln2 rad14 strain (AID 165);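 note: 0% = growth equal to vehicle treated cultures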; details: S. cerevisiae cln2 rad14 strain, stronger effect = higher value
In short: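 Compounds are applied to the cln2 rad14 yeast strain, and growth is then compared with that of vehicle-treated cultures to give inhibition.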

[6] = NCI Yeast Anticancer Drug Screen. Data for the bub3 strain (AID 167); details: S. cerevisiae bub3 mutant strain, stronger effect = higher value
In short: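 Compounds were applied to a genetically altered yeast strain carrying a cell-cycle control defect. Growth inhibition was scored against vehicle-treated controls.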

[7] = NCI Yeast Anticancer Drug Screen. Data for the wt2 strain (AID 169);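 note: 0% = growth of vehicle-treated yeast cultures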; details: S. cerevisiae wt2 strain growth inhibition, stronger effect = higher value
In short: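 This strain belongs to a panel of yeast strains with defined genetic alterations in DNA damage repair or cell cycle control. Compounds are applied, and growth inhibition is measured against vehicle-treated cultures.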

[8] = NCI Yeast Anticancer Drug Screen. Data for the mlh1 strain (AID 171);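 note: 0% = growth of vehicle-treated control cultures of the same strain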; details: S. cerevisiae mlh1 strain growth inhibition, stronger effect = higher value
In short: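 Growth of the mutant yeast strain after compound exposure, expressed as inhibition relative to vehicle-only controls.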

[9] = NCI Yeast Anticancer Drug Screen. Data for the sgs1 strain (AID 173);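 note: 0% = growth of vehicle-only control cultures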; details: S. cerevisiae sgs1 mutant, stronger effect = higher value
In short: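 Growth of a yeast strain bearing a defined genetic alteration is measured after compound treatment. Inhibition is expressed relative to vehicle-only controls.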

[10] = NCI Yeast Anticancer Drug Screen. Data for the mlh1 rad18 strain (AID 175); details: S. cerevisiae mlh1 rad18 strain growth inhibition, stronger effect = higher value
In short: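 Read-out is yeast growth inhibition, calculated against vehicle-only controls. The compound was applied to a strain engineered with DNA damage repair alterations.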

[11] = NCI Yeast Anticancer Drug Screen. Data for the rad18 strain (AID 177); details: S. cerevisiae rad18 mutant growth inhibition, stronger effect = higher value
In short: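 Growth of the mutant yeast strain after compound exposure, normalised to vehicle-only cultures.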

[12] = NCI Yeast Anticancer Drug Screen. Data for the rad52 strain (AID 147);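 note: 0% = growth of vehicle-treated control cultures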; details: S. cerevisiae rad52 mutant growth inhibition, stronger effect = higher value
In short: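 Compounds are applied to a genetically defined yeast strain lacking normal DNA damage repair, and inhibition of growth is expressed relative to cultures given vehicle only.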

[13] = NCI Yeast Anticancer Drug Screen. Data for the rad50EPP+ strain (AID 151);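 note: 0% = growth of vehicle-treated control cultures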; details: S. cerevisiae rad50 mutant strain, stronger effect = higher value
In short: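 Compounds were applied to the rad50EPP+ yeast strain, which bears a defined DNA repair alteration, and growth inhibition was determined relative to vehicle-treated cultures.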

[14] = NCI Yeast Anticancer Drug Screen. Data for the mgt1 strain (AID 153); details: S. cerevisiae mgt1 mutant growth inhibition, stronger effect = higher value
In short: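 Strain: mgt1 yeast, one of a set carrying defined DNA damage repair or cell cycle control alterations. Compound-treated growth compared with vehicle.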

[15] = NCI Yeast Anticancer Drug Screen. Data for the rad50 strain (AID 155);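 note: 0% = growth of vehicle-only cultures of the same strain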; details: S. cerevisiae rad50 strain growth inhibition, stronger effect = higher value
In short: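 Yeast carrying a defined DNA repair defect were exposed to test compounds, and growth was compared with vehicle-treated controls to give percent inhibition.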

[16] = at 5.0 µM (retest, dose inferred, filed as 0.5)
[17] = at 50.0 µM (retest, dose inferred, filed as 5.0)

Measured: growth inhibition

NC1CCCCC1N.Nc1c(N=Nc2ccc(-c3ccc(N=Nc4cc(S(=O)(=O)[O-])c5ccccc5c4N)cc3)cc2)cc(S(=O)(=O)[O-])c2ccccc12.[OH3+].[OH3+].[Pt+4]
inactive: [2]; at 1.2 µM 2% | [2]; at 3.7 µM 13% | [3]; [16] 38% | [4]; at 1.2 µM 1% | [4]; at 3.7 µM -1% | [4]; at 11.0 µM 22% | [4]; at 100.0 µM 63% | [5]; [16] 66% | [5]; at 50.0 µM 69.8% | [6]; at 1.2 µM -1% | [6]; at 3.7 µM -1% | [6]; at 11.0 µM 54% | [6]; at 100.0 µM 68% | [7]; at 1.2 µM -1% | [7]; at 3.7 µM 10% | [8]; at 1.2 µM -1% | [8]; at 3.7 µM 7% | [8]; at 100.0 µM 65% | [9]; at 1.2 µM 4% | [9]; at 3.7 µM 22% | [11]; at 1.2 µM 1% | [11]; at 3.7 µM -2% | [11]; at 11.0 µM 25%
active: [1]; at 100.0 µM 77% | [2]; at 11.0 µM 85% | [2]; at 33.0 µM 94% | [2]; at 100.0 µM 81% | [3]; [17] 89% | [3]; at 50.0 µM 84.9% | [4]; at 33.0 µM 89% | [5]; [17] 78% | [6]; [16] 91% | [6]; at 33.0 µM 90% | [6]; [17] 83% | [6]; at 50.0 µM 82.5% | [7]; at 11.0 µM 86% | [7]; at 33.0 µM 90% | [7]; at 100.0 µM 70% | [8]; at 11.0 µM 81% | [8]; at 33.0 µM 90% | [9]; at 11.0 µM 95% | [9]; at 33.0 µM 93% | [9]; at 100.0 µM 80% | [10]; [16] 77% | [10]; [17] 78% | [10]; at 50.0 µM 85.2% | [11]; at 33.0 µM 88% | [11]; at 100.0 µM 71%

CCCC/C=C/C(C)(C(=O)OCC)C(=O)OCC
active: [10]; [17] 81% | [10]; at 50.0 µM 70.2%
inactive: [12]; at 1.2 µM -5% | [12]; at 3.7 µM -5% | [12]; at 11.0 µM -1% | [12]; at 33.0 µM 4% | [12]; at 100.0 µM 22% | [13]; at 1.2 µM -3% | [13]; at 3.7 µM 0% | [13]; at 11.0 µM 4% | [13]; at 33.0 µM 9% | [13]; at 100.0 µM 16% | [14]; at 1.2 µM -4% | [14]; at 3.7 µM -4% | [14]; at 11.0 µM -4% | [14]; at 33.0 µM -2% | [14]; at 100.0 µM 16% | [15]; at 1.2 µM -6% | [15]; at 3.7 µM -5% | [15]; [16] 10% | [15]; at 11.0 µM -1% | [15]; at 33.0 µM 0% | [15]; [17] 8% | [15]; at 50.0 µM -6.4% | [15]; at 100.0 µM 19% | [1]; at 1.2 µM -2% | [1]; at 3.7 µM -4% | [1]; [16] 3% | [1]; at 11.0 µM -1% | [1]; at 33.0 µM 5% | [1]; [17] 16% | [1]; at 50.0 µM 26.9% | [1]; at 100.0 µM 25% | [2]; at 1.2 µM -5% | [2]; at 3.7 µM -5% | [2]; at 11.0 µM -1% | [2]; at 33.0 µM 3% | [2]; at 100.0 µM 15% | [3]; [16] 0% | [3]; [17] 51% | [3]; at 50.0 µM 37.6% | [4]; at 1.2 µM -3% | [4]; at 3.7 µM -7% | [4]; at 11.0 µM -8% | [4]; at 33.0 µM -1% | [4]; at 100.0 µM 12% | [5]; [16] -6% | [5]; [17] 32% | [5]; at 50.0 µM 58.5% | [6]; at 1.2 µM -6% | [6]; at 3.7 µM -5% | [6]; [16] -2% | [6]; at 11.0 µM -6% | [6]; at 33.0 µM -1% | [6]; [17] 12% | [6]; at 50.0 µM 67.8% | [6]; at 100.0 µM 19% | [7]; at 1.2 µM -4% | [7]; at 3.7 µM -4% | [7]; at 11.0 µM -6% | [7]; at 33.0 µM -4% | [7]; at 100.0 µM 14% | [8]; at 1.2 µM -4% | [8]; at 3.7 µM -3% | [8]; at 11.0 µM -1% | [8]; at 33.0 µM 5% | [8]; at 100.0 µM 29% | [9]; at 1.2 µM -3% | [9]; at 3.7 µM -1% | [9]; at 11.0 µM 3% | [9]; at 33.0 µM 6% | [9]; at 100.0 µM 38% | [10]; [16] 11% | [11]; at 1.2 µM -4% | [11]; at 3.7 µM 1% | [11]; at 11.0 µM 6% | [11]; at 33.0 µM 13% | [11]; at 100.0 µM 35%
